SMN2 splice up: SMN2 splice variant enhancement; HEK293 SMN2-luciferase splicing reporter, luminescence, 30-36 h; Potency, µM (top dose mostly 46.1 µM), for inactives: at the highest dose activity change, positive = activation, most hits filed as activators; AID 1458; actives 2.8% (n = 210,000); further: % of control where 0% means no effect; nearly all actives have a fitted effect of over 55% in size
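qHTS luciferase splicing reporter: luminescence rises when SMN2 exon 7 is included in transfected HEK293 cells. Compound exposure lasted 30-36 h at 37C, with 4.5 mM final sodium butyrate as control, followed by a ONE-Glo read.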
ELG1 genotox: genotoxicity induction in ELG1-luciferase HEK293T cells; HEK293T ELG1-luciferase reporter, luminescence, 16 h; Potency, µM (series often up to 46 µM), inactives show at the highest dose activity change, positive = activation, hits mostly activators; actives 1.3% (n = 330,000); AID 504466; further: % of control where 0% means no effect; nearly all actives have a fitted effect of over 60% in size
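Reporter readout depends on ELG1 protein level, which increases with genetic stress. After 16 hr compound exposure at 37 °C, luciferase activity was quantified using ONE-Glo.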
NPC1 promoter act: NPC1 promoter activation. Huh7 NPC1 promoter luciferase reporter, 24 h. Potency, µM (doses to about 9.22 µM), inactives show at the top dose activation, usual class: activators. actives 2.4% (n = 320,000). AID 485313; further: % of control where 0% means no effect; nearly all actives have a fitted effect of over 60% in size
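Cells: Huh7 expressing luciferase under the NPC1 promoter, 1500/well. Seeded 2 h, compound added, incubated 24 h at 37 °C. Luciferase reagent, 10 min ambient, then luminescence.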
FLuc modulator: firefly luciferase modulation, counter-screen for miR-21 project; P08659; purified FLuc, Km substrates, luminescence inhibition; Potency, µM (doses to about 57.5 µM), without a hit: at the highest dose activity change, negative = inhibition, actives largely listed as inhibitors; actives 6.9% (n = 360,000);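 further: plate controls were vehicle for no effect and reference inhibitor for full effect; nearly all actives have a fitted effect of over 55% in size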
Target sequence (P08659 whole entry, looked up): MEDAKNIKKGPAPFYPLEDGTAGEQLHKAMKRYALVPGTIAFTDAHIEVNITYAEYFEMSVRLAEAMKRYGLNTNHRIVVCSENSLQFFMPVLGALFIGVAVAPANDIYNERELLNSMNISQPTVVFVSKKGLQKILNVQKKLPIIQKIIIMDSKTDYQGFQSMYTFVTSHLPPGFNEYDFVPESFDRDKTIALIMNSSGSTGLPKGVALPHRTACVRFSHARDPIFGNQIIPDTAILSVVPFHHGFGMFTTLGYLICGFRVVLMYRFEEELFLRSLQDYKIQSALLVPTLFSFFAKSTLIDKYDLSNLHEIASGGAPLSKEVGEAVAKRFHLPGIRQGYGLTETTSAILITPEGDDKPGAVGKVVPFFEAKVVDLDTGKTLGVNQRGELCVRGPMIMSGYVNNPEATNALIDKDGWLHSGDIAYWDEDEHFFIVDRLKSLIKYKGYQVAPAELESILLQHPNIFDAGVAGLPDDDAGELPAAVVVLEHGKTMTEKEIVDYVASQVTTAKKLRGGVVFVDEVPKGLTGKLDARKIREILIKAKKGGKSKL
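Purified P. pyralis luciferase, 10 nM final, with Km-level 10 uM D-luciferin and 10 uM ATP in 50 mM Tris acetate pH 7.5, 10 mM Mg acetate, 0.01% Tween-20, 0.05% BSA; 6-point qHTS titration about 60 µM downward; luminescence read.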
Luc counter: blocks Kinase-Glo luciferase, a counter-screen artifact. Kinase-Glo luciferase, ATP luminescence, 8 min. Potency, µM (top dose mostly 38.3 µM), for inactives: at the top dose activity change, negative = inhibition, usual class: inhibitors. actives 0.28% (n = 200,000); further: on the % scale 0 is the no-effect control and ±100 the full control effect; nearly all actives have a fitted effect of over 60% in size
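Luminescence was the read-out, taken after 8-minute incubation at ambient temperature. Luciferase turned over luciferin with 10 uM ATP in imidazole pH 7.2 buffer containing KCl, MgCl2, Tween 20 and BSA.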
Rab9 promoter act: Rab9 promoter activation; Huh7 Rab9 promoter-luciferase reporter, luminescence, 24 h; Potency, µM (highest dose often 9.22 µM), inactives show at the highest dose activation, negative = inhibition, usual class: activators; actives 2.8% (n = 320,000); AID 485297; further: % of control where 0% means no effect; nearly all actives have a fitted effect of over 60% in size
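Cells were plated at 1500 per well in reduced-serum medium with 10% FBS and left 2 h. Compound in DMSO was then added for 24 h at 37 °C. Reporter signal was read by luminescence after 10 min with luciferase detection reagent.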
Numbers without * were called inactive; ? = inconclusive; / = no result shown; [ ] = another dose, or the depositor's remark. A selection: hits, their analogues and other compounds. The true share with any hit is near 7.3%. The call rests on the fitted dose curve; in most records, active means well fitted curve in the direction sought with a large enough effect; inconclusive means small, poorly fitted or top-dose-only effect, or another doubt; inactive means no such curve, though single readings can be large; an effect the other way counts as inactive or inconclusive. Potency means the concentration at half of the fitted maximal effect.

SMILES	SMN2 splice up	ELG1 genotox	NPC1 promoter act	FLuc modulator	Luc counter	Rab9 promoter act
CN(Cc1cccc(-n2cccn2)c1)C(=O)CCc1nnc(C2CCCCC2)o1	/	10%	12%	17µM*	-4%	?
Cc1cccc(N2CCN(C(=O)C3CCN(S(=O)(=O)c4cn(C)cn4)CC3)CC2)c1C	/	/	/	-6%	/	/
Cn1cc(Cl)c(C(=O)Nc2nc3ccc(Cl)cc3s2)n1	22µM*	?	2.8µM*	3.4µM*	-18%	1.4µM*
CCN1C(=O)c2ccccc2S(=O)(=O)c2ccc(C(=O)NCc3ccccc3)cc21	23%	/	/	-2%	/	/
COc1ccc(C(=O)OCc2cc(=O)n3nc(-c4cccs4)sc3n2)cc1	/	/	/	-1%	/	/
CN1CCC[C@H](C(=O)OCC(=O)[C@]2(O)CC[C@@H]3[C@H]4CCC5=CC(=O)CC[C@@]5(C)[C@H]4[C@@H](O)C[C@]32C)C1	0%[9.22 µM]	/	/	/	-1%[7.66 µM]	/
Cc1cc(C)c(NC(=O)CSc2nc(=O)[nH]c3c2CCCC3)c(C)c1	/	/	/	-2%	/	/
COC(=O)C1CCN(C(=O)c2ccc3nccnc3c2)CC1	/	10%	-7%	-3%	/	-4%
Cc1cc(C)c(C)c(OCC(=O)O/N=C(\N)c2cccnc2)c1	/	-5%	-5%	6%	/	0%
COc1ccccc1NC(=O)CSc1oc(-c2ccccc2)nc1S(=O)(=O)c1ccccc1	-24%	/	/	-3%	/	/
Cc1c(CCC(=O)O)c(=O)oc2cc3occ(-c4ccc(Cl)cc4)c3cc12	/	3%	-4%	17µM*	/	-4%
Cc1ccc(CNC(=O)c2ccc(Cn3c(SCc4ccccc4F)nc4cccnc43)cc2)cc1	/	/	/	6.7µM*	/	/
Cc1ccc(S(=O)(=O)N(C)C)cc1NC(=O)c1ccc2ccccc2n1	/	-6%	14%	?	/	17%
Cc1nc(NC(=O)c2ccccc2)sc1-c1csc(Nc2ccc(F)cc2)n1	-46%	-12%	-5%	7.6µM*	-9%	-2%
COc1ccc(/C=C/C(=O)Nc2ccc(OC)nc2)cc1	-10%	2%	6%	7.6µM*	3%	-2%
COc1ccccc1OCCCOc1ccc(C)cc1Br	?	18µM*	?	4.8µM*	15%	?
Cc1ccc(NC(=O)CO/N=C/c2ccc(N(C)C)cc2)cc1	-17%	6%	8%	15µM*	1%	0%
Oc1sc(C=Nc2ccccc2)c2ccccc12	8.9µM*	?	?	6µM*	-14%	?
O=C(NCc1ccccc1)C1Cc2ccccc2CN1C(=O)c1ccco1 (stereo unspecified)	2%	-5%	-13%	3%	1%	1%
CC(C)CNC(=O)C(=O)N/N=C/c1cccs1	3%	?	?	?	-4%	?
Cc1ccc(/C=C2\SC(=S)N(C3CCS(=O)(=O)C3)C2=O)o1 (stereo unspecified)	2%	-15%	-8%	-14%	-1%	-10%
Cc1ccccc1NC(=O)C(=O)NCC(c1ccc2c(c1)OCO2)N1CCN(c2ccccc2)CC1 (stereo unspecified)	/	/	/	-6%	/	/
COC(=O)CNC(=S)NC(=O)c1ccc(C(C)(C)C)cc1	2%	5%	-1%	13µM*	-2%	-2%
COc1cc(C=O)ccc1OCCOc1ccccc1[N+](=O)[O-]	17%	11%	-1%	21µM*	0%	-4%
Oc1ccccc1-c1nc(/C=C/c2ccccc2)nn1-c1ccccc1	-24%	2%	5%	?	0%	9%
SMILES	SMN2 splice up	ELG1 genotox	NPC1 promoter act	FLuc modulator	Luc counter	Rab9 promoter act
C/C(=N/NC(=O)c1ccc(Br)s1)c1cccnc1	/	11%	28%	15µM*	/	?
CC(=O)Oc1ccc(Cl)cc1/C=C/c1ccc2ccccc2n1	14µM*	23%	3.2µM*	5.4µM*	-1%	?
Cc1ccc(-c2nnc(-c3cccnc3)o2)cc1	/	21µM*	2.8µM*	12µM*	/	?
CCOC(=O)c1c(C)oc2nc(C)nc(NCC3CCN(Cc4ccccc4C)CC3)c12	/	/	/	0%	/	/
CCOCCCNC(=O)CN1C(=O)c2c(c3ccccc3n2C)C1c1ccc(OC)cc1 (stereo unspecified)	/	/	/	1%	/	/
Cc1cc(=O)[nH]c2nnc(-c3ccc(Br)cc3)n12	/	?	2.8µM*	0.95µM*	/	?
Cc1ccc(NC(=O)C2CCCN2S(=O)(=O)c2cccc3nsnc23)cc1Cl (stereo unspecified)	-43%	/	/	7%	/	/
COc1ccccc1/C=C/C(=O)c1ccc(Cl)cc1	-19%	?	?	7.6µM*	-4%	13%
COc1cccc(N(Cc2nnc3n2CCCCC3)C(=O)Nc2cccc(Cl)c2)c1	/	/	/	-5%	/	/
CC(C)CN(CC#N)CC(C)C	-3%[9.22 µM]	/	/	/	1%[7.66 µM]	/
Cc1cc(C)n2cc(CSc3nc4cc(Cl)ccc4o3)nc2n1	-16%	2%	1%	-1%	-4%	1%
Fc1ccc([C@H]2CCNC[C@H]2COc2ccc3c(c2)OCO3)cc1	/	/	/	/	2%	/
Cc1cc(O)c(C(c2cccc(F)c2)N2CCN(c3ccccc3)CC2)c(=O)n1Cc1ccco1 (stereo unspecified)	/	/	/	-17%	/	/
Cc1ccc(S(=O)(=O)N(C)Cc2nc(-c3ccccc3)oc2C)cc1	/	/	/	-22%	/	/
O=C(CNC(=S)NC(=O)c1ccc(F)cc1)c1ccccc1	28%	4%	0%	4%	-5%	2%
N=c1c2c3c(sc2nc2n1CCCCC2)CCCCC3	6%	?	?	17µM*	-1%	?
C(=C\c1nc(N2CCCCCC2)c2ccccc2n1)/c1ccccc1	/	0%	-1%	8.5µM*	/	7%
N/C(=N\OC(=O)c1ccccc1[N+](=O)[O-])c1ccccn1	-5%	?	1.8µM*	2.1µM*	-5%	1.6µM*
COc1ccccc1/C=C/C=N/NC(=O)c1cc(-c2ccc(C)o2)[nH]n1	/	-13%	1%	15µM*	/	0%
O=C(COc1ccc2c(c1)OCO2)Nc1nncs1	/	?	14%	9.5µM*	/	26%
CCOC(=O)c1ccc2c(c1)[nH]c(=S)n2CC	/	21µM*	18%	19µM*	-2%	?
